Data: PubChem BioAssay (NCATS)
“And” between values parts separate entries of the source, which are not always exact repeats. Equal values may be shown once. Results filed as inconclusive are left out. Entries that show only a call come without a potency. Values without a mark were called inactive. The source made the active and inactive calls. Unless noted, the call rests on the fitted dose curve; in most records, active means well fitted curve in the direction sought with a large enough effect; inconclusive means small, poorly fitted or top-dose-only effect, or another doubt; inactive means no such curve, though single readings can be large; an effect the other way counts as inactive or inconclusive.

What was measured:
[1] = molecular target: Cytochrome P450 2C9 (Homo sapiens) (UniProt P11712); test: Cytochrome P450 family 2 subfamily C member 9 (CYP2C9) small molecule antagonists: luciferase biochemical (cell-free) qHTS assay (AID 1645842; active means well fitted curve in the direction sought with a large enough effect in the repeat runs; an effect the other way counts as inactive or inconclusive; further: nearly all actives have a fitted effect of over 55% in size; further: potency means the concentration at half of the fitted maximal effect)
Summary of the method: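 Luminescence, after 20 min with luciferin detection reagent, reflected CYP2C9 turnover during a 1 h NADPH-driven reaction at 37C. Enzyme-substrate mix contained 0.4% bovine serum albumin and was preincubated with compound 10 min at room temperature.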

[2] = molecular target: Calcium and integrin-binding protein 1 (Homo sapiens) (UniProt Q99828); test: Primary qHTS for Identification of Calcium Integrin Binding Protein 1 (CIB1) Competitor (AID 1508620);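 further: GST tagged CIB1 binding a fluorescein labelled alphaIIb integrin peptide tracer; top concentration of the series differs between compounds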
Summary of the method: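 Fluorescence polarization competition: GST-tagged CIB1 (1 uM final) preincubated with compound 15 min at room temperature, then FITC-labelled alphaIIb peptide (100 nM final) added. After 15 min at room temperature, polarization read at Ex 480/Em 540.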

[3] = molecular target: Cytochrome P450 2D6 (Homo sapiens) (UniProt P10635); test: Cytochrome P450 family 2 subfamily D member 6 (CYP2D6) small molecule antagonists: luciferase biochemical (cell-free) qHTS assay (AID 1645840; active means well fitted curve in the direction sought with a large enough effect in the repeat runs; an effect the other way counts as inactive or inconclusive; further: nearly all actives have a fitted effect of over 55% in size; further: potency means the concentration at half of the fitted maximal effect)
Summary of the method: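 P450-Glo luminescent screen: recombinant CYP2D6 enzyme–proluciferin substrate mix preincubated with compound 10 min at room temperature, then NADPH regeneration added for 1 h at room temperature. Detection reagent added for 20 min; luciferin light read as relative luminescence units.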

[4] = molecular target: Cytochrome P450 3A4 (Homo sapiens) (UniProt P08684); test: Cytochrome P450 family 3 subfamily A member 4 (CYP3A4) small molecule antagonists: luciferase qHTS assay (AID 1645841; active means well fitted curve in the direction sought with a large enough effect in the repeat runs; an effect the other way counts as inactive or inconclusive; further: nearly all actives have a fitted effect of over 45% in size; further: potency means the concentration at half of the fitted maximal effect)
Summary of the method: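 P450-Glo CYP3A4 enzyme with proluciferin substrate preincubated 10 min with compound at room temperature, then NADPH regeneration 1 h. Luciferin detection reagent added for 20 min; luminescence recorded. Ketoconazole positive control.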

[5] = Primary qHTS for inhibitors of nuclear receptor binding SET domain protein 2 (NSD2) in an isogenic RCH-ACV NSD2 p.E1099K mutant (9B) (AID 1645876); further: nearly all actives have a fitted effect of over 70% in size; further: potency means the concentration at half of the fitted maximal effect
[6] = Primary qHTS for inhibitors of nuclear receptor binding SET domain protein 2 (NSD2) in an RCH-ACV wild type WT cells (2C) (AID 1645877); further: nearly all actives have a fitted effect of over 70% in size; further: potency means the concentration at half of the fitted maximal effect

Chain of Cytochrome P450 2C9 (Homo sapiens) (P11712 whole entry, looked up): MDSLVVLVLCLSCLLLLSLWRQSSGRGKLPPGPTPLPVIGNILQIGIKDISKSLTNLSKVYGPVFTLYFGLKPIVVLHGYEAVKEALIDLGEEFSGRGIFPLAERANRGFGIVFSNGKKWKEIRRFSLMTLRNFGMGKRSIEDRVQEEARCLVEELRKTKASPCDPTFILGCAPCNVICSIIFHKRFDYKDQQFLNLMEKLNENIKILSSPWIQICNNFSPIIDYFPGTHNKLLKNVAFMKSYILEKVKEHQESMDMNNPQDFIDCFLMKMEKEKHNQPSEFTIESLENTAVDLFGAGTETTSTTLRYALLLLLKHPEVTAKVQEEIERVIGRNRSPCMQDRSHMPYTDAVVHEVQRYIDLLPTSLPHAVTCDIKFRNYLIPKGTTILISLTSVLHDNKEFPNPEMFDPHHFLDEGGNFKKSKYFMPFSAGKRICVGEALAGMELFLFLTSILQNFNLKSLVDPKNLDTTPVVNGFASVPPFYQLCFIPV
Chain of Cytochrome P450 3A4 (Homo sapiens) (P08684 whole entry, looked up): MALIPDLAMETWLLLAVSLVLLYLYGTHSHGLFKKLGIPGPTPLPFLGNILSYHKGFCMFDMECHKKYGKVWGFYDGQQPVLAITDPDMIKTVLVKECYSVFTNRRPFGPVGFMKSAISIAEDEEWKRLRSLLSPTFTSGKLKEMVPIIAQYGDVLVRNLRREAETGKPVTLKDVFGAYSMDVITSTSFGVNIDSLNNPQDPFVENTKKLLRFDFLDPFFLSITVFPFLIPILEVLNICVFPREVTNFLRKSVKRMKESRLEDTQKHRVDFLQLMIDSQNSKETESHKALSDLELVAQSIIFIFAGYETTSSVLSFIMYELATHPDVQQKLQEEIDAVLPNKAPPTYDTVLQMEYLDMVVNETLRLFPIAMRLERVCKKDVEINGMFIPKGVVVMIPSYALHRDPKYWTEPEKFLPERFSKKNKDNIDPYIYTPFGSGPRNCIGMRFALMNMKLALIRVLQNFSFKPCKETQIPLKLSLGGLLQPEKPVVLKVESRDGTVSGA
Chain of Calcium and integrin-binding protein 1 (Homo sapiens) (Q99828 whole entry, looked up): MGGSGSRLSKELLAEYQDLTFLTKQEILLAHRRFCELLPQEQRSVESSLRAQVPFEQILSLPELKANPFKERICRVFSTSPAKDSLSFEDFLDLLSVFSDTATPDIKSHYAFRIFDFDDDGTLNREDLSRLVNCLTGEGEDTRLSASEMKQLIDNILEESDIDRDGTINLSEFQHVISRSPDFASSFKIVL
Chain of Cytochrome P450 2D6 (Homo sapiens) (P10635 whole entry, looked up): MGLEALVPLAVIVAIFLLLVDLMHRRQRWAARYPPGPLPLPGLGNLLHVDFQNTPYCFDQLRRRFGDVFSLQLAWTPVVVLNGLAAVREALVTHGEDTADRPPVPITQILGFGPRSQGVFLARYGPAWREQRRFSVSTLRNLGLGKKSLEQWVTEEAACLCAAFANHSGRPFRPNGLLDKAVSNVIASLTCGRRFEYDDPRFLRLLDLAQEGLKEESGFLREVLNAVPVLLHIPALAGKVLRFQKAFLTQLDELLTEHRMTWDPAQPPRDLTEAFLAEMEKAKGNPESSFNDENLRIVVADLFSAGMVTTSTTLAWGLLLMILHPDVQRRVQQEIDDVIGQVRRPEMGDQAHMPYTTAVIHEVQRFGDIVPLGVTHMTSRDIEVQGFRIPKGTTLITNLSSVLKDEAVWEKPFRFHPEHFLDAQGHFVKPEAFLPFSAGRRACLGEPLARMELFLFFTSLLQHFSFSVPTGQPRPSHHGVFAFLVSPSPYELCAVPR

| SMILES | Potency [1] | Potency [2] | Potency [3] | Potency [4] | Potency [5] | Potency [6] |
| --- | --- | --- | --- | --- | --- | --- |
| CCc1ccccc1OC[C@@H](O)CN[C@H]1CCCc2ccccc21 | inactive |  |  |  |  |  |
| NS(=O)(=O)c1ccc(N2CCN(CC[C@@H]3OCCc4ccccc43)CC2)cc1 | inactive | inactive | 23.9 µM (active) | inactive | inactive | inactive |
| Cc1ccc(C(=O)Nc2ccc(CN3CCN(C)CC3)c(C(F)(F)F)c2)cc1C#Cc1cnc2[nH]ncc2c1 | 4.77 µM (active) | inactive | 16.9 µM (active) | 6.01 µM (active) | 11.5 nM (active) and 26.3 nM (active) | 14.5 nM (active) and 41.7 nM (active) |
| Cc1[nH]cnc1C[C@H]1CCc2c(C)c3ccccc3n2C1=O |  | inactive | 0.301 µM (active) |  |  |  |
| CC1(C)Oc2ncnc(N)c2N=C1c1ccc(C23CCC(CC(=O)O)(CC2)CC3)cc1 | inactive | inactive | inactive | inactive | inactive | inactive |
| O=C(Nc1ccccc1Br)NC1CCN(c2ccc(C(F)(F)F)cn2)C1 (configuration not stated) |  | inactive | 10.7 µM (active) |  |  |  |
| CCCn1ncc(CN2CCCC(C(=O)c3cccc(OC(C)C)c3)C2)c1C (configuration not stated) |  | inactive | 0.338 µM (active) |  |  |  |
| CCn1c(=O)n([C@H]2CCCN(c3nccc(-c4cc5ccccc5o4)n3)C2)c2ccccc21 |  | inactive | inactive |  |  |  |
| CNC(=O)c1ccc2c(c1)CCO[C@H]2CCN1CCN(c2ccc(OC)cc2)CC1 |  | inactive | inactive | inactive | inactive | inactive |
| C=CC(=O)N1CCC(Oc2cc3c(Nc4ccc(Cl)c(Cl)c4F)ncnc3cc2OC)CC1 | 9.52 µM (active) | inactive | 2.68 µM (active) | 0.239 µM (active) | 4.68 µM (active) | 4.68 µM (active) |
| COc1cccc(N2CCN(C3=Nc4c(F)cccc4[C@H](CC(=O)O)N3c3cc(C(F)(F)F)ccc3OC)CC2)c1 |  | inactive | inactive |  |  |  |
| O=c1[nH]c([C@@H]2CCCN2)nc2c1oc1ccc(Cl)cc12 | inactive | inactive | inactive | inactive | 9.16 µM (active) | 4.59 µM (active) and 10.5 µM (active) |
| COc1ccccc1N1CCN(CC[C@@](C)(C(=O)C2CCCCC2)c2ccccc2)CC1 | 8.49 µM (active) | inactive | 12 µM (active) | 6.01 µM (active) | 16.3 µM (active) | 18.3 µM (active) |
| COc1ccc(C#Cc2ccc(C(=O)N3CCC[C@@H](O)C3)c(F)c2)cc1 |  | inactive | inactive |  |  |  |
| CN(C)c1cccc(Oc2cnc(Nc3cccc(O)c3)nc2)c1 |  | inactive | 21.3 µM (active) |  |  |  |
| CC#C[C@@H](CC(=O)O)c1ccc(OCc2cccc(-c3ccc(C(F)(F)F)cc3)c2)cc1 |  | inactive | inactive |  |  |  |
| O=[N+]([O-])c1cn2c(n1)OC[C@@H](OCc1ccc(-c3ccc(OC(F)(F)F)cc3)nc1)C2 |  | inactive | inactive |  |  |  |
| CC1(C)OC[C@H](NC(=O)Nc2ccc(Br)cc2Br)[C@H](c2ccccc2)O1 |  | inactive | inactive |  |  |  |
| COc1cc(-c2nc(N[C@H](CO)Cc3ccccc3)ccc2C(=O)NCCOc2ccccc2)cc(OC)c1OC |  | inactive | 12 µM (active) |  |  |  |
| O=C(Nc1ccc2[nH]c(=O)oc2c1)C(=O)N1CCC(Cc2ccc(F)cc2)CC1 |  | inactive | 21.3 µM (active) |  |  |  |
| CCN(CC)CCCS(=O)(=O)N[C@H](CCc1ccccc1)c1nc(Cc2ccc(Br)cc2)no1 |  | inactive | 6.01 µM (active) |  |  |  |
| COc1ccc(Sc2ccc(NC(=O)c3ccccc3Cl)cc2C#N)cc1 |  | inactive | inactive |  |  |  |
| O=C1Nc2nc(-c3c(O)cccc3OCC3CC3)cc([C@@H]3CCCNC3)c2CO1 |  | inactive | 19 µM (active) | inactive | 5.78 µM (active) | 5.15 µM (active) |
| COc1ccc(CCN(C)CCCOc2nsc(-c3ccccc3)n2)cc1OC |  | inactive | 1.51 µM (active) |  |  |  |
